Assay outcomes: PubChem, The Scripps Research Institute Molecular Screening Center
proKLK7 act = proKLK7 (human) activation, primary screen; purified proKLK7, EDANS-DABCYL substrate fluorescence; 100% is mature enzyme control, 0% vehicle; activation, % at 7 µM; 370,000 tested, 0.9% active; AID 652039;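 active means activation above the mean of all tested compounds plus 3 SD, computed per campaign excluding outliers beyond control limits, cut at about 13% in these data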
ADAM10 inh = ADAM10 inhibition, QFRET primary screen | O14672 | recombinant ADAM10, EDANS/DABCYL FRET peptide cleavage, 3 h | inhibition, % at 7 µM | 370,000 tested, 0.62% active | AID 720582;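 active means inhibition above a per-campaign cutoff equal to the mean of compounds falling between control-based bounds plus 3 SD, cut at about 20% in these data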;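 further: 0% = DMSO wells while the 100% control is not disclosed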
ADAM17 inh = inhibits human ADAM17; P78536; 370,000 tested, 0.83% active; AID 720648; inhibition, % at 6.95 µM; recombinant ADAM17, EDANS/DABCYL FRET peptide cleavage;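 active means inhibition above the mean of compounds lying between control limits plus 3 SD, set per campaign, cut at about 8.5% in these data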;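 further: 0% = DMSO-only wells as the low control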
Target sequence (P78536 215-824 limits assumed): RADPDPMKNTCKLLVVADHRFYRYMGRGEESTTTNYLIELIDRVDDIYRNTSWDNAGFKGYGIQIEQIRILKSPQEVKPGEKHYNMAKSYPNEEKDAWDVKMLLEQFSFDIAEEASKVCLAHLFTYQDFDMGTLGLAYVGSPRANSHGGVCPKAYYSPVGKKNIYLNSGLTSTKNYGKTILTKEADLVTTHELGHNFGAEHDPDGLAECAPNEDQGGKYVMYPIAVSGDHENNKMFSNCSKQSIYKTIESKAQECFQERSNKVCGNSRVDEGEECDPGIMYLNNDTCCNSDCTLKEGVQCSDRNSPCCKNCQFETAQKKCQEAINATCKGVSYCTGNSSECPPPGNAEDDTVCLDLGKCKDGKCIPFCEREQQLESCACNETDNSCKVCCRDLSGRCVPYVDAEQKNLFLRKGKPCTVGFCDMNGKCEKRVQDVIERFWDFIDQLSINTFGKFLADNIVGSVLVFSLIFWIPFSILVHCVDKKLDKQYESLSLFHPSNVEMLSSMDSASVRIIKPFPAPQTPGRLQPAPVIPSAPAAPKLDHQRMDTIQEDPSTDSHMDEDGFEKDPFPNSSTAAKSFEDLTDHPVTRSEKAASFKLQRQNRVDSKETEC
PLC-beta3 inh = PLC-beta3 (human) inhibition, primary screen; 370,000 tested, 0.18% active; inhibition, % at 12.2 µM; Purified PLC-beta3, fluorogenic substrate, fluorescence; in the data active means inhibition above about 11%;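 further: 0% = median of compound wells on plate and 100% = full blocker control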
PLCg1 inh = inhibitors of human phospholipase C gamma1. purified PLC-gamma1, fluorogenic substrate, fluorescence. 370,000 tested, 0.84% active. inhibition, % at 12.2 µM; in the data active means inhibition above about 9.5%
proKLK7 act conf = confirmation of human kallikrein-7 zymogen activators | purified proKLK7, EDANS-DABCYL substrate fluorescence; scaled: vehicle 0, mature enzyme 100 | shares compounds with proKLK7 act | activation, % at 7 µM | 3,200 tested, 68% active;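 active means activation, as change over the incubation, above the mean of all tested compounds plus 3 SD, cut at about 13% in these data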
EDANS-DABCYL int = optically interferes with EDANS-DABCYL signal, flagging KLK7 hits; shares compounds with proKLK7 act; EDANS-DABCYL substrate fluorescence interference, no enzyme, 4 h; solvent 0%, active enzyme control 100%; activation, % at 7 µM; 3,200 tested, 80% active; AID 686952;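 active means activation above the all-compound mean plus 3 SD, ignoring values outside control-based bounds, cut at about 4.8% in these data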;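 further: value is the 4 h activation minus the activation read at time zero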
K7 EDANS ctr = counter-screen for kallikrein-7 activators: EDANS-DABCYL interference, dose response. shares compounds with proKLK7 act. EDANS-DABCYL peptide fluorescence interference, no enzyme. EC50, µM. 250 tested, 20% active. AID 720493;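 active means compounds that raise the fluorescence signal in this interference counterscreen, with EC50 at or below 10 µM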;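 further: intact quenched peptide substrate alone read at 355 nm excitation and 520 nm emission; signal is fluorescence gain from T0 to T4 after four hours at room temperature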
Numbers without * were called inactive; i = inactive; nt = no result given. Most compounds without a hit are left out; they make up all but 2.9% or so of the library.

SMILES | proKLK7 act | ADAM10 inh | ADAM17 inh | PLC-beta3 inh | PLCg1 inh | proKLK7 act conf | EDANS-DABCYL int | others
Cc1[nH]n(-c2ccccc2)c(=O)c1C=Nc1cnc2ccccc2c1 | 46.2* | i | -214.2 | -167.3 | -139.5 | 21.4* | 21.5*
Cc1ccc(Cn2c(=S)[nH]c3ccc(N4CCOCC4)cc3c2=O)o1 | 45.1* | -186.9 | -34.8 | i | i | 100.6* | 104.9*
COc1ccc(C2=Cc3ccc(OC(C)=O)cc3OC2)cc1 | 24.5* | -77.2 | -23.7 | -161.2 | -116.9 | 13.6* | 11.1*
CCOC(=O)c1c(C)[nH]c(C(=O)OCc2nc3ccsc3c(=O)[nH]2)c1C | -0.5 | -24.9 | -10.2 | -31.8 | -22.0 | nt | nt
COC(=O)[C@]12C[C@H](CC(=O)N3CCC(c4ccccc4)CC3)C(=O)N(Cc3ccccc3)C1=C[C@H](C(C)C)O[C@@H]2C1CC1 | 0.1 | 4.6 | 2.7 | -1.2 | -1.5 | nt | nt
COC(=O)[C@]12C[C@H](CC(=O)NCC3CCCCC3)C(=O)N(Cc3ccc4c(c3)OCO4)C1=C[C@H](COCc1ccccc1)O[C@@H]2C | 0.4 | 11.0 | 5.8 | 0.3 | 1.3 | nt | nt
CCC[C@H]1[C@@H](OC(=O)NCc2cccs2)CC[C@@]23CCCN2C(=O)CCC[C@@H]13 | nt | 4.0 | 4.1 | 2.4 | 3.1 | nt | nt
O=C(CN1CCN(c2nc(-c3ccccc3)cs2)CC1)Nc1ccc(F)cc1F | 0.3 | 12.6 | 4.6 | -2.8 | 1.7 | nt | nt
CC(=O)Oc1ccc2cc(-c3nc4ccccc4n3C)c(=O)oc2c1 | 38.7* | i | i | i | i | 75.7* | 79.5*
N/C(=N\OC(=O)c1ccc2c(c1)OCO2)c1ccc(Cl)cc1 | 0.4 | 4.9 | 3.4 | 6.1 | 3.6 | nt | nt
CN(C)S(=O)(=O)c1ccc(NC(=O)CSc2nc3ccccc3n2-c2ccccc2)cc1 | 0.2 | 13.6 | 5.4 | -3.9 | 0.6 | nt | nt
COc1ccc(OC)c(/C=N/NC(=O)c2ccncc2)c1 | 41.0* | -15.1 | -5.8 | -21.0 | -9.7 | 41.1* | 39.1*
COc1ccc(-c2cc(=O)oc3c(C)c(OCC(=O)N(C)C)ccc23)cc1 | 2.1 | -21.5 | -11.7 | -59.3 | -43.5 | nt | nt
CCC(NC(=O)Cc1c(C)c2c(cc(C)c3c(C)c(C)oc32)oc1=O)C(=O)O (stereo not drawn) | 23.4* | -323.3 | -109.1 | i | i | 16.3* | 1.1 | K7 EDANS ctr=>69.5
COc1cc(NS(=O)(=O)c2ccc(C)cc2)c2c(c1N)C(=O)c1ccccc1C2=O | -0.2 | -13.2 | -3.5 | -6.6 | -6.7 | nt | nt
CN(CC(=O)Nc1cccc(F)c1)C(=O)c1cn(-c2ccccc2)nc1-c1cccs1 | 0.7 | 15.0 | 6.2 | -10.4 | 2.9 | nt | nt
O=Cc1c(SCCO)nc2ccccn2c1=O | 30.9* | -7.5 | -5.5 | -8.3 | 0.0 | 23.5* | 23.6*
COCCCn1c(=N)c(C(N)=S)cc2c(=O)n3cccc(C)c3nc21 | 35.4* | i | i | i | -337.2 | 21.4* | 24.3*
COc1ccccc1N(CC(=O)Nc1ccccc1C(=O)NC(C)C)S(C)(=O)=O | 0.2 | -8.2 | -4.9 | 2.5 | 2.4 | nt | nt
Cc1cccc(N2C(=O)CC(N(O)c3ccccc3)C2=O)c1 (stereo not drawn) | 273.7* | -1.9 | -6.7 | -3.2 | 2.1 | 348.8* | 365.8*
COCCCNC(=O)COc1cc2c(c3oc(=O)c(C)c(C)c13)CCC(C)(C)O2 | 18.5* | i | i | i | i | -94.0 | -74.2
CCn1nc(NC(=O)C(C)C)c2cc3cccc(C)c3nc21 | 62.4* | -13.5 | -12.7 | -158.8 | -101.0 | -7.5 | -6.5
c1ccc2c(c1)NC1(CCCC1)n1c-2nc2ccccc21 | 81.7* | i | i | i | i | 60.7* | 66.1*
COc1ccc(S[C@]2(C(=O)N(C)C)CC(=O)N(c3ccsc3)[C@@H]2c2ccc(OC)cc2)cc1 | 0.8 | 6.3 | 3.1 | 3.4 | 2.5 | nt | nt
COc1ccc(NC(=O)c2cc(-c3ccco3)on2)cc1OC | 54.9* | 0.1 | -3.3 | -2.4 | 5.1 | 20.5* | 4.8* | K7 EDANS ctr=i
SMILES | proKLK7 act | ADAM10 inh | ADAM17 inh | PLC-beta3 inh | PLCg1 inh | proKLK7 act conf | EDANS-DABCYL int | others
C#CCNC(=O)C[C@@H]1C[C@@]2(C(=O)OCC)CCCC=C2N(Cc2ccc(Cl)cc2Cl)C1=O | 0.0 | -7.7 | -0.4 | -0.1 | 1.3 | nt | nt
CCCCCC(=O)Nc1c(-c2ccc(OC)cc2)c(=O)c2ccccc2n1C | 16.9* | -436.5 | -141.0 | -381.6 | -249.9 | 2.6 | 0.7
COC(=O)[C@]12C[C@H](CC(=O)NCc3ccc(C)o3)C(=O)N(Cc3ccc4c(c3)OCO4)C1=C[C@H](C(C)C)O[C@@H]2C1CC1 | -0.1 | -6.0 | -3.5 | -1.2 | -0.3 | nt | nt
N#Cc1cc(C(=O)c2ccccc2O)cn(-c2nccs2)c1=O | 12.9* | -39.9 | -10.6 | -104.3 | -85.6 | 25.0* | 23.4*
Nc1cnnc(N/N=C\c2ccccc2)c1Cl | 13.3* | i | -216.4 | -243.1 | -184.6 | 2.3 | 2.9
COc1ccc(N(CC(=O)Nc2cccc(C(=O)O)c2)S(=O)(=O)c2c(C)noc2C)cc1 | 16.6* | -0.9 | 3.7 | 8.0 | 12.8* | -0.5 | -0.3
CCNc1oc(/C=C/c2ccc(OCC)cc2)nc1C#N | -5.3 | -281.1 | -106.2 | -352.7 | -319.6 | nt | nt
Cc1ccc(C)n1-c1nccc(-c2cccs2)n1 | 52.2* | i | i | i | i | 111.2* | 136.1*
CSC[C@H](NC(=O)COc1cc2c(c3oc(=O)cc(C)c13)CCC(C)(C)O2)C(=O)O | 23.7* | i | i | i | i | 59.5* | 64.3*
COc1cccc(/C=N/NC(=O)c2ccc(=O)[nH]n2)c1O | 0.0 | -5.1 | -6.4 | -9.1 | 0.8 | nt | nt
N=c1c(C(=O)NCCN2CCOCC2)cc2c(=O)n3ccccc3nc2n1CCCN1CCOCC1 | 14.4* | i | -381.1 | -436.8 | -269.0 | 4.0 | 5.0*
Nc1ccc(-c2nc3c(Cl)cc(N)cc3[nH]2)cc1 | 41.8* | i | i | i | i | 79.0* | 68.7*
CCCC1CCC2(CC1)CCC2OC(=S)NCc1cccc(OC)c1 (stereo not drawn) | nt | 3.4 | -1.4 | -3.6 | -2.8 | nt | nt
NC(=O)c1c(NC(=O)c2ccccc2)sc2c1CCC2 | 89.9* | -24.4 | -6.4 | -101.0 | -79.7 | 2.1 | 1.6
CCOC(=O)c1c2ccc(OCC(=O)NN)cc2n2ccccc12 | 49.4* | -451.0 | -157.1 | i | i | -26.5 | -32.6
